Screens as filed in PubChem BioAssay.
Rows were chosen to be rich in hits. Some 1.3% of all compounds tested hit in one or more screens of this group.
HTT prom inh – Primary qHTS for Identification of Small Molecule Inhibitors of Huntingtin Promoter Activity; HEK293 HTT promoter firefly luciferase reporter, 24 h; Potency, µM (highest dose often 57.5 µM), inactives show top-dose activity change, negative = inhibition, hits mostly inhibitors; hit rate 0.93% among 48,000; AID 1508623, 2021; note: nearly all actives have a fitted effect of over 50% in size
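HEK293 cells carrying firefly luciferase reporters were seeded at 2,500 per well in Opti-MEM and cultured for 24 h. They were then treated with compounds at up to 57.5 uM final for 24 h at 37 degrees C before Dual-Glo luminescence readout.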
GALC G270D act – A Novel Cell-Based Assay to Identify Small Molecules for B -Galactocerebrosidase; Potency, µM (titrated, usually from 57.5 µM), actives largely listed as activators; 145M-Twi-hGALC-G270D cells (Twitcher mouse brain line with human GALC G270D), HMU-beta-Gal fluorescence, 48 h; P54803; hit rate 0.1% among 45,000; note: 0% is about no effect; nearly all actives have a fitted effect of over 65% in size
Target sequence (P54803 whole entry G286D): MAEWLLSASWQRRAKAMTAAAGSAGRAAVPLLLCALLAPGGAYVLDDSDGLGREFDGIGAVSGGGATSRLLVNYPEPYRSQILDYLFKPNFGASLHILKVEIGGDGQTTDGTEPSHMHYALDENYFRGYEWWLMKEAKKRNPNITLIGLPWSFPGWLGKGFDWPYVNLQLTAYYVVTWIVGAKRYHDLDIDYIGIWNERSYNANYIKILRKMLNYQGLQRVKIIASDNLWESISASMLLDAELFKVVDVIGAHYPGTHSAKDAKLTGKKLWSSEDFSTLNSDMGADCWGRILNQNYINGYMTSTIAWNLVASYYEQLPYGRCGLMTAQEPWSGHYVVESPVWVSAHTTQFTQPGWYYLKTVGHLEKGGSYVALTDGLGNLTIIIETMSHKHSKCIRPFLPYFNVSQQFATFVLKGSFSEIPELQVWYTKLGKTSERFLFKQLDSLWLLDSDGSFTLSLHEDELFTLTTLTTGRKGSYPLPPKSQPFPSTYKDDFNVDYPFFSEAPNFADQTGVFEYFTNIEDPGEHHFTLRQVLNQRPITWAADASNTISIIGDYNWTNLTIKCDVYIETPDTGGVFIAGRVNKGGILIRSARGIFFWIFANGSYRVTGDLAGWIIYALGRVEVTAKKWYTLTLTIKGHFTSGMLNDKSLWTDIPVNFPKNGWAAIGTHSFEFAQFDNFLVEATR
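Fluorescence readout: HMU-β-gal cleavage by mutant GALC (0.1 mM final, citrate/phosphate pH 5.2 with 1 mg/mL taurocholate), stopped with carbonate/bicarbonate plus Triton X-100. Cells: murine Twitcher 145M-Twi expressing human G270D GALC; qHTS for activators.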
HTT-AS act – Primary qHTS for Identification of Small Molecule Activators of Huntingtin-Antisense Promoter Activity. HEK293 HTT-AS promoter firefly luciferase reporter, 24 h; response scale: percent change from vehicle, -100% = no light. Potency, µM (top dose mostly 57.5 µM), for inactives: at the highest dose activity change, positive = activation, actives largely listed as activators. hit rate 0.24% among 48,000; note: nearly all actives have a fitted effect of over 55% in size
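Firefly luciferase signal from promoter-reporter HEK293 cells was scaled between vehicle (0%) and zero RLU (-100%). Compounds were tested at final concentrations of up to 57.5 uM over 24 h at 37 degrees C. PTC124 at 50 uM final served as control inhibitor.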
Active calls of the source: *; i = inactive; u = inconclusive; x = not tested or not shown; [ ] = dose if it differs, or a comment. Calls come from the whole dose curve; as a rule, active = well fitted curve in the direction sought with a large enough effect; inconclusive = small, poorly fitted or top-dose-only effect, or another doubt; inactive = no such curve, though single readings can be large; an effect the other way counts as inactive or inconclusive. Potency is the fitted concentration of half-maximal effect.

SMILES	HTT prom inh	GALC G270D act	HTT-AS act
CC1=C(CO)C(=O)O[C@@H]([C@@H](C)[C@H]2CC[C@H]3[C@@H]4C[C@H]5O[C@]56[C@@H](O)C=CC(=O)[C@]6(C)[C@@H]4CC[C@]23C)C1	u	x	-94.8%
CCOC(=O)c1c(S(=O)(=O)N2CCN(c3cccc(C(F)(F)F)c3)CC2)c(C)n(C)c1C	-13.9%[11.5 µM]	i	1.2%[11.5 µM]
COc1ccc(NC(=O)c2ccc(-c3nc(CSc4ccccc4)c(C)o3)cc2)cc1OC	u	i	-23.0%
Cc1cccc(N2CCN(c3ncnc4onc(C)c34)CC2C)c1 (stereo not given)	12.6µM*	i	-93.2%
CC(C)c1ccc(NC(=O)c2ccc(F)c(S(=O)(=O)N3CCc4ccccc43)c2)cc1	u	i	-29.3%
COc1ccccc1CNC(=O)C(=O)NCC(c1cccnc1)N1CCN(c2ccc(F)cc2)CC1 (stereo not given)	u	i	-46.2%
OCCN1C[C@H](O)[C@@H](O)[C@H](O)[C@@H]1CO	5.3%	x	-5.3%
Cn1cnc(-c2cc3nccc(Oc4ccc(NC(=S)NC(=O)Cc5ccccc5)cc4F)c3s2)c1	-12.9%	x	-21.0%
CCOC(=O)c1c(C)[nH]c(C)c1S(=O)(=O)N1CCN(c2cccc(C(F)(F)F)c2)CC1	u	1.12µM*	-43.1%
CC(C)c1ccc(C2CC(=O)Nc3cc4c(cc32)OCCO4)cc1 (stereo not given)	u	i	-43.4%
CC(=O)Nc1ccc(S(=O)(=O)N2CCC(c3ccncc3)CC2)cc1	-12.6%	i	8.6%
COc1ccc(NCc2cccn2-c2nnc(N3CCOCC3)s2)cc1OC	u	i	-6.4%
COc1cccc(C(=O)Nc2ccccc2C(=O)OCc2cc(=O)n3c(C)csc3n2)c1	-24.9%	i	-20.1%
Cn1cnc2c(F)c(Nc3ccc(Br)cc3F)c(C(=O)NOCCO)cc21	1.9%	x	-0.2%
NC(=O)[C@@H](CCC(F)(F)F)N(Cc1ccc(-c2ncon2)cc1F)S(=O)(=O)c1ccc(Cl)cc1	-26.7%	x	-27.7%
COc1cc2nccc(Oc3ccc(NC(=O)C4(C(=O)Nc5ccc(F)cc5)CC4)cc3)c2cc1OC	-20.6%	x	-26.0%
COc1cc(CNC(=O)c2ccc3nc(Cc4ccccc4)oc3c2)cc(OC)c1OC	14.1µM*	i	-44.9%
CCOC(=O)N1CCc2c(sc(NCc3cccs3)c2C(=O)Nc2ccc(OC)cc2OC)C1	7.94µM*	u	-90.6%
O=C(NCC(c1ccccc1)c1ccccc1)c1nn(-c2ccccc2F)nc1CO	3.98µM*	i	-37.3%
CN1C(=O)c2ccccc2Sc2ccc(NC(=O)N3CCN(c4ccccc4)CC3)cc21	25.1µM*	i	-61.8%
O=C(NCCc1ccccc1)c1nn(-c2ccccc2F)nc1CO	-29.0%	i	-24.9%
COc1ccc(-c2cc3nc(C)c(CCC(=O)N4CCN(c5ccccc5)CC4)c(C)n3n2)c(OC)c1	-10.0%	i	-11.7%
Cc1ccc(C)c(N2CCN(C(=O)C3CCCN(Cc4nc(-c5cccc(Cl)c5)oc4C)C3)CC2)c1 (stereo not given)	-5.1%	i	-7.2%
CNC1[C@H](O)C(O[C@@H]2C(O)C(O[C@H]3O[C@H]([C@@H](C)NC)CC[C@H]3N)[C@@H](N)C[C@H]2N)OC[C@]1(C)O (stereo not given in full)	-0.7%	x	-15.1%
Cc1ccc(S(=O)(=O)N2CCC(c3ccncc3)CC2)c(C)c1	15.8µM*	i	-84.1%
SMILES	HTT prom inh	GALC G270D act	HTT-AS act
Cc1cccc(N2CCN(C(=O)C3CCN(c4ncnc5c4nc4n5CCCCC4)CC3)CC2)c1C	u	i	-34.4%
COc1ccc2c(c1)CCc1c(C(=O)Nc3cc(OC)c(Cl)cc3OC)noc1-2	-7.6%	i	-6.3%
COc1cc2ccccc2cc1C(=O)N1CCN(c2nc3ccc(F)cc3s2)CC1	u	i	-42.0%
COc1ccc(-c2noc(CSc3nc4ccccc4[nH]3)n2)cc1	u	i	-44.1%
CC(C)n1cnc2c(NCCCCCCNC(=O)OC(C)(C)C)nc(NCCO)nc21	-25.9%	x	-31.0%
Cc1ccc(C)c(N2CCN(S(=O)(=O)c3cc(C(=O)Nc4ccc(Oc5ccccc5)cc4)ccc3F)CC2)c1	2µM*	i	-40.7%
Cc1c(N)cccc1C(F)(F)F	12.2%	i	0.3%
Cc1ccc(C2CC(=O)Nc3cc4c(cc32)OCCO4)cc1Br (stereo not given)	25.1µM*	i	-40.8%
Cc1ccc(CNCc2cccn2-c2nnc(N3CCCC3)s2)cc1	-33.9%	i	4.6%
COc1ccc(C(=O)Nc2cc(C(C)C)c(O)c(S(=O)(=O)c3ccc(Cl)cc3)c2C)cc1	-5.3%	i	u
CCOC(=O)c1c(C)oc2nc(C)nc(N3CCN(c4cccc(C(F)(F)F)c4)CC3)c12	25.1µM*	i	-64.9%
CC(C)Oc1ccc(CNC(=O)Nc2ccc3c(c2)N(C)C(=O)c2ccccc2S3)cc1	25.1µM*	i	-50.3%
CN1C(=O)c2ccccc2Sc2ccc(NC(=O)N3CCN(c4ccccc4F)CC3)cc21	-16.6%	i	-16.2%
COc1ccccc1CCNC(=O)C(=O)NCC(c1cccnc1)N1CCN(c2ccccc2)CC1 (stereo not given)	12.6µM*	i	-43.8%
CC(C)(C)c1ccc(S(=O)(=O)N2CCC(c3ccncc3)CC2)cc1	15.8µM*	i	-88.4%
COc1cccc2sc(NC(=O)c3ccc(S(=O)(=O)N4CCC(C)CC4)cc3)nc12	28.2µM*	i	-45.5%
N#Cc1cc(NC(=O)Nc2nnc(-c3ccncc3)s2)ccc1-c1cn[nH]c1	u	x	-9.5%
COc1cccc(NCc2cccn2-c2nnc(N3CCC(C)CC3)s2)c1	10µM*	i	-60.6%
Cc1cccc(N2CCN(C(=O)C3CCN(c4ncnc5c4nc4n5CCCCC4)CC3)CC2C)c1 (stereo not given)	25.1µM*	i	-75.7%
COc1cccc2sc(N3CCN(C(=O)CCS(=O)(=O)c4ccc(F)cc4)CC3)nc12	22.4µM*	i	-37.9%
CCOc1ccc(Cc2cc([C@@H]3O[C@H](CO)[C@@H](O)[C@H](O)[C@@H]3O)ccc2Cl)cc1	-2.7%	x	-3.9%
CCOc1ccc(-c2nc(CSCC(=O)N3CCN(c4ccc(F)cc4)CC3)c(C)o2)cc1	-17.1%	i	-6.0%
Cc1nc2cc(-c3cccc(F)c3)nn2c(C)c1CCC(=O)N1CCN(c2ccc(F)cc2)CC1	u	i	-61.2%
Cc1ccccc1C(=O)n1nc(-c2ccco2)nc1NCc1ccc(Cl)cc1	3.6%	i	u
O=C(O)C(O)Cc1ccc(O)c(O)c1 (stereo not given)	6.9%	x	-7.2%
CN(C)CCN1C(=O)c2cccc3cc(N)cc(c23)C1=O	u	x	-42.9%
CCOC(=O)N1CCc2c(sc(NCc3cccs3)c2C(=O)Nc2cc(OC)ccc2OC)C1	-9.4%	i	-16.2%
